Our source for the growth values is PubChem BioAssay (NCI).

Compounds without any hit were thinned out: in the full panel of roughly 83,000, 20% have a hit.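 Percent growth is the endpoint: 0 to 100 indicates growth inhibition (40 means 60% inhibition), 0 means no net growth, and negative values indicate cell death.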 The source made the active and inactive calls.

This assay deals with PC-3 prostate. The experiment in a line: NCI-60 one-dose screen, 48 h (100 = growth as untreated, 0 = no growth, -100 = all killed). Particulars: 10 µM unless noted. As to the method: Growth inhibition of the PC-3 human tumor cell line is measured as a screen for anti-cancer activity. Cells are grown in 96 well plates and exposed to the test compound for 48 hours. Compounds are tested at a single concentration, which is 10^-5 M for most compounds. The reported endpoint is percent growth (GI% or GIPRCNT), where numbers from 0 - 100% represent growth inhibition, and numbers from -100% - 0 represent cell death. For example, a value of 40 represents 60% growth inhibition. A value of 0 means no net growth occurred over the course of the experiment. A value of -40 indicates 40% of cells at the beginning of the experiment died by the end of the experiment. A value of -100 means all cells are dead at the end of the experiment.
NCI-60 Human Tumor Cell Lines Screen was performed using the standard one-dose NCI protocol, which is described in more detail at https://dtp.cancer.gov/discovery_development/nci-60/default.htm.
Compounds with GIPRCNT values below 10 were considered active. Activity score was based on GIPRCNT using the following formula: […]
Score is 0 for GIPRCNT values of 100 or above, 50 for GIPRCNT values of 0, and 100 for GIPRCNT values of -100.
Regarding `Nc1c(C(=O)Nc2ccccc2C(F)(F)F)sc2nc3c(cc12)CCC3`, the growth is 100% (inactive).
Turning to `O=C(/C=C/c1ccco1)Nc1ncc(Cc2cccc(C(F)(F)F)c2)s1`, the growth was 17% (inactive).
The figure for `Cc1ccc2c(n1)C(=O)C(Br)=C(CC(C)C)C2=O` is 97.5% (inactive); for `CCOc1ccccc1Cn1ccnc1CCc1c(Cl)c(O)cc(O)c1C(=O)OC` it is 86.9% (inactive).
The result for `CSc1nnc(-c2cc3c([nH]c4ccccc43)c(-c3cccc(O)c3)n2)n1-c1ccccc1` reads 29.9% (inactive); that for `Cc1nc2sc(C(=O)Nc3cccc4ccccc34)c(N)c2cc1C(O)c1ccccc1` (stereo not given), 14.8% (inactive); that for `CC(C)COc1nc2c(c(=O)n(C)c(=O)n2C)n1C`, 102% (inactive).
The result for `Fc1cnccc1C1CC(c2ccc(N3CCNCC3)cc2)=NN1` (stereo not given) reads 70.3% (inactive); that for `CC1=NC2=Nn3c(c4cnn(-c5ccccc5)c4n/c3=N\N)NN2C(c2ccccc2)=C1`, 90.5% (inactive).
In the case of `N=C(N)c1ccc(-c2ccc(-c3ccccc3)o2)cc1`, the growth is -23.3% (active).
On to `C=CCOC(=O)Nc1cccn([C@H](Cc2ccccc2)C(=O)NCCC(C)C)c1=O`, for which the growth is 92.3% (inactive).
The figure for `CS(=O)(=O)Nc1cc(-c2ccc3ncnc(Nc4ccc5c(cnn5Cc5ccc(F)cc5)c4)c3c2)cnc1Cl` is 38.2% (inactive).
On to `CCOC(=O)c1nn(-c2ccc(S(N)(=O)=O)cc2)c2nc(C)cc(=O)n12`, for which the growth was 101% (inactive).
The figure for `COC1=CC(c2ccc[nH]2)=N/C1=C\c1[nH]c(C)c(C)c1CCC(=O)OCc1ccccc1` is -27.2% (active); for `CN(C)CC1CCC(CN(C)C)C1=O` (stereo not given) it is 96.7% (inactive); for `O=[N+]([O-])c1ccc(O)cc1Br` it is 88.8% (inactive).
Turning to `COc1c(C(=O)Nc2ccc(C)c(Br)c2)ccc2ccccc12`, the growth was 87.7% (inactive).
Regarding `COc1ccc(C/C(C)=C(/c2ccc(OCCN(C)C)cc2)c2ccc(OC(=O)NCc3ccccc3)cc2)cc1`, the growth is 68.4% (inactive).
The figure for `CCC1=C[C@@H]2C[C@]3(C(=O)OC)c4[nH]c5ccccc5c4CC[N@+](CC(=O)Nc4cc5c(cc4OC)N(C)[C@H]4[C@@](O)(C(=O)OC)[C@H](OC(C)=O)[C@]6(CC)C=CCN7CC[C@]54[C@@H]76)(C2)[C@H]13` is 93.2% (inactive); for `Cc1ccc(/C=C2\COc3ccc(O)cc3C2=O)cc1` it is 86% (inactive); for `CC(C)C1=NOC(=O)C1=Cc1cn(-c2ccccc2)nc1-c1ccc(F)cc1` it is 38.5% (inactive).
For the compound `COC(=O)Nc1nc2ccc(S(=O)c3ccccc3)cc2[nH]1` (stereo not given), the growth was 67.4% (inactive).
`Cc1ccc(Nn2c(SCC(=O)Nc3nc(-c4ccccc4)cs3)nc(C)c2C)cc1`: the growth was 71.8% (inactive).
As for `Cc1ccc(C)n1-c1ccccc1-n1c(C)ccc1C`, the growth was 98.7% (inactive).
The result for `CCOC(=O)c1c(NC(=O)c2ccc(Cl)cc2)sc2c(CN(C)C)c(O)ccc12` reads 72.9% (inactive); that for `O=C(Nc1cccc(-c2ccc(Cl)c(C(F)(F)F)c2)c1)C1CCN(Cc2cccc3cccnc23)CC1`, 10.8% (inactive).
Take `COc1ccc(F)cc1/C=C/C(=O)/C=C(/C=C/c1cc(F)ccc1OC)OB(F)F`: the growth was 29% (inactive).
The figure for `N#CC1=C(N)Oc2c(c(=O)[nH]c3ccc(Cl)cc23)C12C(=O)c1ccccc1C2=O` is 91.6% (inactive); for `Cc1ccc(-c2nc(N3CCCNCC3)c3oc(-c4ccc(C)cc4)nc3n2)cc1` it is -89.5% (active).
The result for `COc1cccc(CNc2ccc3ncnc(Nc4ccc(F)c(Cl)c4)c3c2)c1` reads 52.7% (inactive).
The figure for `COc1ccc2c(c1)N(CCO)C1=C(C(=O)OC1)C2c1cccc(F)c1` (stereo not given) is 25.6% (inactive).
For `CSc1nc2ccccc2cc1/C=[N+](\[O-])c1ccccc1`, the growth is 40.9% (inactive).
The figure for `Cc1c(-c2ccc(O)cc2)n(Cc2ccc(OCCN3CCCCCC3)cc2)c2ccc(O)cc12` is 76.8% (inactive); for `COc1ccc(C2CC(c3ccc(Nc4nc(Nc5ccccc5)nc(Nc5ccccc5)n4)cc3)=NN2C(C)=O)cc1` (stereo not given) it is 86.4% (inactive); for `Nc1cc(C(=O)NC[C@H]2CN(c3ccc(N4CCC(C(=O)O)CC4)cc3)C(=O)O2)ccc1Cl` it is 101% (inactive).
Take `COc1ccc(/C=N/C2=C(C#N)C(c3ccccc3)c3ccc4ccccc4c3O2)cc1` (stereo not given): the growth is 8.18% (active).
Turning to `Cc1ccc(NC(=O)c2sc3nc(C)c(Br)c(C)c3c2N)cc1`, the growth is 53.7% (inactive).
For `O=C1c2ccccc2-c2c1c1c(=O)[nH]c3ccccc3c1n2Cc1ccccc1`, the growth was 74% (inactive).
Regarding `CCC(=O)Oc1ccc(-c2ccccc2)cc1Br`, the growth was 95.4% (inactive).
For the compound `CCOC(=O)c1ccc2c(c1)nc(-c1ccccc1)n2C1CCCCC1`, the growth was 74.1% (inactive).
